This passage reports composite z-score and z-score results from PubChem BioAssay.

Calls of active or inactive are those of the source.

Assay [1] can be described thus: small molecules captured by biotinylated probe aFSTL3 – biochemical, small-molecule microarray, fluorescence 635/667, stem cell growth factor project, primary screen (AID 1064).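 Further: measures binding of the biotinylated anti-FSTL3 antibody to printed compounds.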 Particulars: higher = more signal.
Assay [2] in a line: binders from COS7 lysate, DM2A8 probe, primary screen, torsin A project, cell lysate, small-molecule microarray, fluorescence 635/667 (AID 1065). To be noted: higher = more signal, COS7 lysate expressing mutant human TOR1A.
Assay [3] can be described thus: small molecules captured by biotinylated probe aFGF2 – biochemical, small-molecule microarray, fluorescence 635/667, stem cell growth factor project, primary screen (AID 1067).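 Further: measures binding of biotinylated aFGF2 protein to printed compounds on slides; z-score merges feature fluorescence and signal-to-noise across triplicate slides.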 Particulars: higher = more signal.
A short description of assay [4]: small molecules captured by biotinylated probe aFGF10 – biochemical, small-molecule microarray, fluorescence 635/667, stem cell growth factor project, primary screen (AID 1071).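 Further: score merges 667 nm spot intensity and signal to noise from triplicate slides.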 To be noted: higher = more signal.
The target of assay [5] is Neurogenic locus notch homolog protein 2 (Homo sapiens) (UniProt Q04721). The assay can be described thus: small molecules binding Notch2 protein – biochemical, small-molecule microarray, 635 nm fluorescence, stem cell growth factors, primary screen (AID 1073). Particulars: higher = more signal.
In assay [6] the target is Pro-neuregulin-1, membrane-bound isoform (Homo sapiens) (UniProt Q02297). The assay can be described thus: small molecules binding neuregulin-1 protein – biochemical, small-molecule microarray, fluorescence 635/667, psychiatric disease protein project, primary screen (AID 1075).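 Further: score combines 667 nm spot fluorescence with signal to noise.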 To be noted: NRG1 binding, 635 nm fluorescence, higher = more signal.
The test system of assay [7] is Neuregulin-1 EGF-like domain. The assay can be described thus: small molecules binding NRG1 EGF domain – biochemical, small-molecule microarray, 635 nm fluorescence, primary screen (AID 1081).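 Further: binding of the protein to compounds printed on small-molecule microarray slides.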 Particulars: higher = more signal.
A short description of assay [8]: FRG1 expression reporter modulators in myotubes – cell-based, C2C12 myotubes, firefly/Renilla luciferase, luminescence, FRG1 inhibition for FSHD, primary screen (AID 1084). Particulars: FRG1 promoter luciferase, higher = more signal, called active from +8 up or from −8 down.
Assay [9] can be described thus: small molecules captured by biotinylated probe aFST – biochemical, small-molecule microarray, fluorescence 635/667, stem cell growth factor project, primary screen (AID 1086).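 Further: score merges 667 nm fluorescence with signal-to-noise of each printed compound spot.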 To be noted: higher = more signal.
Assay [10] can be described thus: binders of probe aHhip on microarray, primary screen, stem cell growth factor project, biochemical, small-molecule microarray, fluorescence 635/667 (AID 1087).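 Further: score merges spot fluorescence at 667nm with spot signal to noise ratio.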 To be noted: higher = more signal.
Assay [11] deals with PRMT1 (protein arginine N-methyltransferase 1). The assay can be described thus: small molecules binding arginine methyltransferase PRMT1 – biochemical, small-molecule microarray, 635 nm fluorescence, primary screen (AID 1088).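 Further: binding of Prmt1 protein to compounds spotted on small-molecule microarray slides.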 Particulars: higher = more signal.
Assay [12] in a line: growth effects on S. cerevisiae YJM789 – YJM789 clinical isolate, OD600, 24 h, basal, primary screen (AID 1089).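 Further: growth of clinical yeast isolate S. cerevisiae YJM 789 seeded 1000 cells per well; test concentration not given here.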 Particulars: higher = more signal, called active from +8 up or from −8 down.
Assay [13] in a line: S. pombe growth modifiers, basal conditions – strain 972, OD600, 24 h, no modulator, primary screen (AID 1090).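 Further: basal condition with compound alone and no growth modifier present; test concentration not given here.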 Particulars: S. pombe 972 growth, higher = more signal, called active from +8 up or from −8 down.
Assay [14] can be described thus: budding yeast growth modifiers under rapamycin – strain BY4716, OD600, 96 h, primary screen (AID 1091). Further: test concentration not given here. Particulars: S. cerevisiae BY4716 + rapamycin, higher = more signal, called active from +8 up or from −8 down.
In assay [15] the target is Torsin-1A-interacting protein 2 (Homo sapiens) (UniProt Q8NFQ8). The assay can be described thus: small molecules binding lysate-expressed LULL1 – cell lysate, human LULL1 lysate, 635/667 nm fluorescence, primary screen (AID 1092).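 Further: probe is lysate of COS7 cells overexpressing human LULL1; score merges per-feature 667 nm fluorescence with signal-to-noise.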 To be noted: small-molecule microarray, hLULL1 lysate binding, 635 nm fluorescence; higher = more signal.
The nature of assay [16]: optical density change of DRC41 E. coli – strain DRC41, OD650, 24 h, E. coli filamentation project, primary screen (AID 1093).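 Further: MC1000 strain lacking acrAB efflux and sulA so SOS filamentation is blocked; test concentration not given here.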 Particulars: E. coli DRC41 growth, higher = more signal, called active from +8 up or from −8 down.
The nature of assay [17]: probe aLefty2 binding to arrayed compounds – biochemical, biotinylated probe, 635/667 nm fluorescence, primary screen (AID 1094).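 Further: score merges spot fluorescence near 667 nm with spot signal-to-noise ratio.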 Particulars: small-molecule microarray, higher = more signal.
In assay [18] the test system is Noggin (protein binding on small-molecule microarray). The assay can be described thus: small molecules binding Noggin protein – biochemical, 635/667 nm fluorescence, primary screen (AID 1095).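 Further: score merges 667 nm feature fluorescence with signal to noise over triplicate slides.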 Particulars: 635 nm fluorescence, higher = more signal.
The target in assay [19] is Neurogenic locus notch homolog protein 3 (Homo sapiens) (UniProt Q9UM47). The assay can be described thus: small molecules binding NOTCH3 protein – biochemical, 635/667 nm fluorescence, primary screen (AID 1096). To be noted: small-molecule microarray, 635 nm fluorescence, higher = more signal.
The nature of assay [20]: probe aEGFR binding to arrayed compounds – biochemical, biotinylated probe, 635/667 nm fluorescence, primary screen (AID 1097).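 Further: probe is a biotinylated anti-EGFR antibody binding compounds printed on slides; score combines fluorescence near 667 nm and signal to noise of each spot.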 Particulars: small-molecule microarray, higher = more signal.

Neurogenic locus notch homolog protein 2 (Homo sapiens), sequence (Q04721 whole entry, looked up, canonical isoform): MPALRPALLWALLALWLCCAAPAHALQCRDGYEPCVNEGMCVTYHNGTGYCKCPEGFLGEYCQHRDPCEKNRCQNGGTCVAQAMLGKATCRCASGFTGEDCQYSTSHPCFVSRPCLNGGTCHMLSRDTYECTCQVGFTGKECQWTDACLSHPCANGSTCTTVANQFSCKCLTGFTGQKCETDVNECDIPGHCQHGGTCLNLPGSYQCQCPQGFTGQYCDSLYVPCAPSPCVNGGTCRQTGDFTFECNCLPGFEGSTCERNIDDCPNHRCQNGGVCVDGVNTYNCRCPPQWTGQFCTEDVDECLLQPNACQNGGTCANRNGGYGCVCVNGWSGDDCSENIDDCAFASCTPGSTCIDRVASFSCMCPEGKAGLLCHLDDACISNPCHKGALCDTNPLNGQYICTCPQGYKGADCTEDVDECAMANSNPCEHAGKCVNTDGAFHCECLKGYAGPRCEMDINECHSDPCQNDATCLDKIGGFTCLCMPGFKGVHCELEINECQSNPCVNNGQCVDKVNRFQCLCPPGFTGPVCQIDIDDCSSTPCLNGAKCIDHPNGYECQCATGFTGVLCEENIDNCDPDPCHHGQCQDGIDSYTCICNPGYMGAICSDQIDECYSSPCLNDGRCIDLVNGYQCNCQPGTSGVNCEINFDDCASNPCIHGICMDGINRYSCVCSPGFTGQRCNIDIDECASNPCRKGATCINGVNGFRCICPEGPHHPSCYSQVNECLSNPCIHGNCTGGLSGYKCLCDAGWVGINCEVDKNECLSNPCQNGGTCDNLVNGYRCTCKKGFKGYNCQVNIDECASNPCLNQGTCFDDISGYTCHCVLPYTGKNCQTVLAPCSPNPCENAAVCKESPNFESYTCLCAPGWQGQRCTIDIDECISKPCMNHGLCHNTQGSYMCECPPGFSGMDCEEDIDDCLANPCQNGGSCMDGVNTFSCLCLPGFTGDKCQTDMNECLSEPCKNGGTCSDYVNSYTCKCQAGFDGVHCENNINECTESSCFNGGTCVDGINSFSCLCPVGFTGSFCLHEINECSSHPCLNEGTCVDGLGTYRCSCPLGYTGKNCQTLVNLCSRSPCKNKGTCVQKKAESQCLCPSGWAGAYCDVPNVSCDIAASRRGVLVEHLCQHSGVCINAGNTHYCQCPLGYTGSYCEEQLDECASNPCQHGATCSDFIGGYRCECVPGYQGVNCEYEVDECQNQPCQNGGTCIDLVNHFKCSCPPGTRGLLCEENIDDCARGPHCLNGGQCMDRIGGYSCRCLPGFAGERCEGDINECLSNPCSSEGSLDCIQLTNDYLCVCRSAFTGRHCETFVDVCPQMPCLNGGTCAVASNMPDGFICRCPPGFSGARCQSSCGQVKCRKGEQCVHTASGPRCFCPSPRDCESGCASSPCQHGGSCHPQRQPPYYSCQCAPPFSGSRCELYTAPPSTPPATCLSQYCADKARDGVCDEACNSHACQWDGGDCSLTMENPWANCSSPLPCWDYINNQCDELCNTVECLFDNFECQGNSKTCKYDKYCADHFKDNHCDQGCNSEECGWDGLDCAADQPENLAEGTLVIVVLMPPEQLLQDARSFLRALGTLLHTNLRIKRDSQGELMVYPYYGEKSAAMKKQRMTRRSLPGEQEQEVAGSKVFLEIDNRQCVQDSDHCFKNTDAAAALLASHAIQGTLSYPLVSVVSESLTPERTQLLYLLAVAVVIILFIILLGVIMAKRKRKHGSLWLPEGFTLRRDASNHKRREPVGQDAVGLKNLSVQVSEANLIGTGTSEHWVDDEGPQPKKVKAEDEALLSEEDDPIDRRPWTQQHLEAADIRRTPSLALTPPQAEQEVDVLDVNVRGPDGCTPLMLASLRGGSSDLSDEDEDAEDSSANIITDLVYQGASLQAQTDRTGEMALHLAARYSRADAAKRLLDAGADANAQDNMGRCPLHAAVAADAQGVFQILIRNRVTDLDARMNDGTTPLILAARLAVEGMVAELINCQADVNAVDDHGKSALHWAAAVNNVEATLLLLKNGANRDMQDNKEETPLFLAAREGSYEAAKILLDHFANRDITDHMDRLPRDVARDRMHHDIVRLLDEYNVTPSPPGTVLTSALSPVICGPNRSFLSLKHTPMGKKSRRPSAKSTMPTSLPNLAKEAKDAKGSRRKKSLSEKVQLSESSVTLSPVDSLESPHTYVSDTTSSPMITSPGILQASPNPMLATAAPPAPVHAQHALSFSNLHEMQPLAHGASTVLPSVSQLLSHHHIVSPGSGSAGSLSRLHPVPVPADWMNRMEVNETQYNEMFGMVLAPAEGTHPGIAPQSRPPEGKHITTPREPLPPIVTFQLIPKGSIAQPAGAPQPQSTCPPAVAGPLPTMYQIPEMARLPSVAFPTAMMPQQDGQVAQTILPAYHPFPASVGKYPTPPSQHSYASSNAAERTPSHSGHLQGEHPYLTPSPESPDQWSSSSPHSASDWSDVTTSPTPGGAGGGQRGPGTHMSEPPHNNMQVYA
Neurogenic locus notch homolog protein 3 (Homo sapiens), sequence (Q9UM47 whole entry, looked up): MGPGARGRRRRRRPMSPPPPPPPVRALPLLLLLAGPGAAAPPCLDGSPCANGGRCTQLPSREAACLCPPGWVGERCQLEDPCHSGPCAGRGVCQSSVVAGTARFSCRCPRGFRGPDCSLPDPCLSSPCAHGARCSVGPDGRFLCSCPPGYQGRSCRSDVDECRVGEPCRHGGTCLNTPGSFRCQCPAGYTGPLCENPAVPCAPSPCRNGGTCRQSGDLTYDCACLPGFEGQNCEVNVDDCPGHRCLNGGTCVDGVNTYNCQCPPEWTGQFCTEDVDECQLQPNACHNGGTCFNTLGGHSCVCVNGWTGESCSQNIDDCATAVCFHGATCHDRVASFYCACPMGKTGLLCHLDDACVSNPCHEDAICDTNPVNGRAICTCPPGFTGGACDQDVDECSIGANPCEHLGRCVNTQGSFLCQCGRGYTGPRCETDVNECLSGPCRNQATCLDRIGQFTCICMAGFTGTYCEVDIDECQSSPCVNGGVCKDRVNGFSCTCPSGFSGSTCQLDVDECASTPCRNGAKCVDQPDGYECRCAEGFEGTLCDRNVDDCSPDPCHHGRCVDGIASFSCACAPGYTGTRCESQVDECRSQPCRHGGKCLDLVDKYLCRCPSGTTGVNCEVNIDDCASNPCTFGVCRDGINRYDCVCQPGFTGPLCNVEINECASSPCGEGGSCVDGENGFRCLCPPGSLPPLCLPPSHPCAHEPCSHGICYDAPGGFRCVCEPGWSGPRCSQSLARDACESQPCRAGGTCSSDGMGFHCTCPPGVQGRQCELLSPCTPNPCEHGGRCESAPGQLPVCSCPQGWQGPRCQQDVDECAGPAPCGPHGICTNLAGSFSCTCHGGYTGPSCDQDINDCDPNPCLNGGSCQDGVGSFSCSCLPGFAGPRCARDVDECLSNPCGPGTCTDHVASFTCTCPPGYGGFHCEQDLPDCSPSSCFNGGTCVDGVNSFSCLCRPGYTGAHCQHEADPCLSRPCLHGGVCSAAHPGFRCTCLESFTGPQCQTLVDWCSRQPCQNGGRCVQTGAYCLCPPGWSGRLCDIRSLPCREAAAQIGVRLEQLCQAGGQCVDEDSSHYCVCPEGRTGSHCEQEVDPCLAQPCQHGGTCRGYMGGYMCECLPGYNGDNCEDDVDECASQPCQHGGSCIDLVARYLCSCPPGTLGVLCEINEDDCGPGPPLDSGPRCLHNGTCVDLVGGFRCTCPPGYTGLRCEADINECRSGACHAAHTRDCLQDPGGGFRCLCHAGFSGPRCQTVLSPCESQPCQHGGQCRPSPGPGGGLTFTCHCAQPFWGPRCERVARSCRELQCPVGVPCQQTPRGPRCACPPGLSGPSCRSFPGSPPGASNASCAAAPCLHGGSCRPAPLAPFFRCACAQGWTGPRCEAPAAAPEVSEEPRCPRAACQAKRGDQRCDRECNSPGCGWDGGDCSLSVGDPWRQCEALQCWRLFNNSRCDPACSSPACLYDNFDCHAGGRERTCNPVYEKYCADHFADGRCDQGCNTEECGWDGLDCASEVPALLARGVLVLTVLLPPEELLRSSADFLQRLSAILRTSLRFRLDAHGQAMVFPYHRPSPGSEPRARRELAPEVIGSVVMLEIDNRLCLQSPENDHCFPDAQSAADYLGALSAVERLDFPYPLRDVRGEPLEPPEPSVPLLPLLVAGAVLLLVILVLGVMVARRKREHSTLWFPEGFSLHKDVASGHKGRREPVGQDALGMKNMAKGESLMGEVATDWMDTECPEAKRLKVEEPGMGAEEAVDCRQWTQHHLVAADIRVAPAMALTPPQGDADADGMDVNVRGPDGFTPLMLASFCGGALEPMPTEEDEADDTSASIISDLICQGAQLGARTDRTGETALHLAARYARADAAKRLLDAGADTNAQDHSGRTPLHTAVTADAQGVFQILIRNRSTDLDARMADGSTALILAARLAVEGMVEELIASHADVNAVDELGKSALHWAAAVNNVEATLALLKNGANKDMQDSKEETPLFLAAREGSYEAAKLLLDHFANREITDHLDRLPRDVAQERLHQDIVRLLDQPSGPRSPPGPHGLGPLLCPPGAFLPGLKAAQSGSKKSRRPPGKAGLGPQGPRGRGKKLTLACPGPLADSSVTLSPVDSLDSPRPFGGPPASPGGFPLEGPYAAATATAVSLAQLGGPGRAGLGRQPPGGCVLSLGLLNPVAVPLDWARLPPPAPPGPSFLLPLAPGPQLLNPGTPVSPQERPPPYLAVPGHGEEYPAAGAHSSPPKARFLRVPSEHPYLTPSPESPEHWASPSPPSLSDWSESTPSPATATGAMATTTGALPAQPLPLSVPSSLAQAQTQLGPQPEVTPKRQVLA

For `NC(=O)NCC#Cc1ccc2c(c1)[C@]1(C(=O)N2)[C@H](c2ccc(OCCO)cc2)N2[C@H](c3ccccc3)[C@H](c3ccccc3)OC(=O)[C@H]2[C@@H]1C(=O)NC[C@H](O)c1ccccc1`, the composite z-score was -0.142 in assay [1]; -0.329 in assay [2]; -0.0586 in assay [3]; 0.029 in [4]; 0.322 in [5]; 0.577 in assay [6]. For the same compound, the composite z-score in [7] was -0.164; in assay [9], 0.103; in assay [10], -0.134; in assay [11], 0.26; in [15] it was 0.741; in assay [17], 0.0041. In addition, the values for the composite z-score in assay [18], in assay [19] and in assay [20] were 0.565, -0.311 and -0.141, respectively. Moreover, the z-score in assay [8] was -0.0847 (inactive); in assay [12], 2.87 (inactive); in assay [13], 1.98 (inactive); in assay [14], 3.9 (inactive); in assay [16] it was 2.55 (inactive).

Take `COC(=O)[C@@]1(Cc2ccccc2)[C@H]2c3cc(C(=O)N(C)C)n(CCO)c3C[C@H]2CN1C(=O)c1ccccc1`: the composite z-score in assay [1] turned out to be 0.348; in assay [2], 0.0312; in assay [3], 0.152; in assay [4] it was 1.14; in assay [5], 1.39; in assay [6] it was 1.93. Further, the composite z-score in assay [7] is 1.17; in assay [9], 0.647; in assay [10], -0.418; in [11] it was 0.805; in assay [15], 4.04; in [17] it was 0.381. The composite z-score in [18] is -0.779; in [19] it was 1.02; in [20] it was 0.418. Further, the z-score in [8] was 1.27 (inactive); in assay [12], 0.136 (inactive); in assay [13] it was 0.612 (inactive); in [14], 0.26 (inactive); in [16], -0.508 (inactive).

Take `[N-]=[N+]=Nc1ccccc1[C@H]1OC(c2ccc(OCCCO)cc2)=N[C@@]1(Cc1ccccc1)C(=O)NCC(O)CO` (stereo not given in full): the composite z-score in assay [1] is 0.277; in assay [2], 0.0899; in [3] it was 0.0528; in [4], 0.231; in assay [5], 1.36; in assay [6], 1.19. Moreover, the composite z-score in [7] is 1.12; in [9], 1.03; in [10], -0.0541; in [11] it was 1.02; in assay [15], 3.52; in assay [17], 0.109. The values for the composite z-score in assay [18], in [19] and in assay [20] were 0.0821, 0.206 and -0.0226, respectively. Besides, the z-score in assay [8] was 2.22 (inactive); in assay [12] it was -0.858 (inactive); in assay [13] it was -1.13 (inactive); in assay [14] it was 0.617 (inactive); in assay [16] it was 0.824 (inactive).

For `C=C(COC)/C(=C/C[C@H](OC(C)=O)c1ccccc1OCCO)c1cc(C(=O)OC)ccc1OC`, the composite z-score in assay [1] was -0.398; in assay [2], 0.275; in assay [3], -0.0948; in assay [4], 1.05; in assay [5], -0.738; in [6] it was 0.727. Moreover, the composite z-score in assay [7] was 1.28; in assay [9] it was 0.318; in assay [10] it was -0.0003; in assay [11] it was 1.48; in [15], 1.76; in assay [17] it was -0.0928. Besides, the composite z-score in [18] is 0.485; in assay [19], 0.372; in assay [20] it was -0.0815. In addition, the z-score in assay [8] was 0.181 (inactive); in assay [12] it was 0.909 (inactive); in [13], -0.662 (inactive); in [14] it was -0.16 (inactive); in assay [16] it was 0.952 (inactive).

Take `CC(C)(C)N1CC=CC23O[C@@H]4/C=C\CCCOC(=O)C4[C@H]2C(=O)N(CCCCCO)[C@@H]3C1=O` (stereo not given in full): the composite z-score in [1] was 1.26; in assay [2], -0.406; in [3], -0.227; in [4] it was -0.668; in [5], -0.545; in [6], -0.229. Besides, the composite z-score in [7] was -0.448; in assay [9], -1.09; in [10], 0.176; in assay [11], -0.981; in [15], 0.389; in assay [17] it was -0.114. For the same compound, the composite z-score in assay [18] is -1.48; in [19], -0.457; in assay [20] it was -0.289. Moreover, the z-score in assay [8] was -0.106 (inactive); in [12] it was -0.143 (inactive); in [13], 0.0289 (inactive); in [14], -0.635 (inactive); in [16], -0.938 (inactive).
